Screening data from PubChem.
GLP-1R inv ag = acts as inverse agonist at human GLP-1 receptor; HEK293 GLP-1R CRE-luciferase, luminescence, 24 h; GLP-1R form is constitutively active; AID 624417; 1.6% of 410,000 active; Potency, µM (top dose mostly 38.3 µM), without a hit: top-dose activity change, negative = inhibition, most hits filed as inhibitors; note: % is set by controls: 0 for no effect and ±100 for the full control effect; nearly all actives have a fitted effect of over 55% in size
Target sequence (P43220 whole entry, looked up): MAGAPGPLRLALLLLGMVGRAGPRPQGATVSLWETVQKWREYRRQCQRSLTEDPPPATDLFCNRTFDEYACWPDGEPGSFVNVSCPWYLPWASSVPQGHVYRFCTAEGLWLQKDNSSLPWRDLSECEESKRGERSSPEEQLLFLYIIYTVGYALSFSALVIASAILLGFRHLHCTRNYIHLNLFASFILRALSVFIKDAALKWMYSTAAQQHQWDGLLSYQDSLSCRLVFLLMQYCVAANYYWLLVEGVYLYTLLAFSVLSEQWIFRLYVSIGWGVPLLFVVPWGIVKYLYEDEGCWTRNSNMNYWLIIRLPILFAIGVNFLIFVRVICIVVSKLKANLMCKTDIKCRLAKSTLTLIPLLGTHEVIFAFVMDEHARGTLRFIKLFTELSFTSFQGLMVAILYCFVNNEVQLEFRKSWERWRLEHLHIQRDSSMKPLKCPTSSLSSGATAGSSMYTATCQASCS
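HEK293 cells stably co-expressing constitutively active GLP-1R and a cAMP-responsive luciferase reporter were seeded in DMEM with 10% Nu serum, given compounds after 12 h, and incubated 24 h at 37 deg C. Luminescence was then read.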
GLP1R ag = agonists of human GLP-1 receptor; HEK293 GLP-1R CRE-luciferase, luminescence, 4-6 h; cells express a hypersensitive GLP-1R form; P43220; 0.007% of 380,000 active; Potency, µM (top dose mostly 45.6 µM), for the others: top-dose activation, usual class: activators; AID 624172; note: % of control where 0% means no effect
TrxR1 substrate = rat thioredoxin reductase 1 substrate activity; AID 588456; 0.01% of 390,000 active; Potency, µM (top dose mostly 114 µM), without a hit: top-dose activity change, negative = substrate turnover; purified TrxR1 substrate turnover, NADPH consumption readout; O89049; note: % is set by controls: 0 for no effect and ±100 for the full control effect; nearly all actives have a fitted effect of over 50% in size
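Rat TrxR1, dispensed at 90 nM, was prereduced with 400 uM NADPH (final) for 5 min at ~22 deg C, then incubated with compound 15 min before 400 uM selenite. A first-read NADPH fluorescence drop versus no-compound background flagged substrates.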
rTrxR1 inhibitor = blocks rat thioredoxin reductase 1 | O89049 | AID 588453 | 1% of 390,000 active | Potency, µM (doses to about 114 µM), for the others: top-dose activity change, negative = inhibition, usual class: inhibitors | recombinant rTrxR1, NADPH fluorescence consumption, selenite substrate; note: % is set by controls: 0 for no effect and ±100 for the full control effect; nearly all actives have a fitted effect of over 65% in size
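Rat TrxR1 (90 nM in the dispensed reagent) was pre-reduced with 400 uM NADPH for 5 min at room temperature, then incubated with compound for 15 min. After 400 uM selenite was added, NADPH fluorescence (Ex 340/Em 450 nm) was followed for 8 min.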
mIDH1 inhibitor = inhibitors of human mutant IDH1 R132H; IDH1-R132H enzyme, NADPH consumption, diaphorase/resazurin fluorescence; Potency, µM (titrated, usually from 76.6 µM), for the others: top-dose activity change, negative = inhibition, most hits filed as inhibitors; 0.093% of 390,000 active; note: % is set by controls: 0 for no effect and ±100 for the full control effect; nearly all actives have a fitted effect of over 65% in size
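IDH1-R132H (0.5 ug/mL) preincubated 30 min with compound, then NADPH (0.016 mM) and alpha-KG (2 mM) added; 80 min at RT, pH 7.5. Remaining NADPH coupled via diaphorase/resazurin to fluorescence (540/590 nm); concentration-response curves normalized to no-enzyme control.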
GLP1R cytotox = cytotoxicity counter-screen for GLP-1 receptor inverse agonists. HEK293 cAMP-luciferase reporter cells, luminescence, 24 h. Potency, µM (series often up to 38.3 µM), without a hit: at the highest dose activity change, negative = inhibition, usual class: inhibitors. 0.13% of 410,000 active. AID 624418;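 note: loss of luciferase light is scored as toxicity; % is set by controls: 0 for no effect and ±100 for the full control effect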
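Cells in DMEM/10% Nu serum/1% pen-strep, 1536-well format. Pre-incubated 12 h, dosed with 23 nL compound, incubated a further 24 h. Luciferase detection, 12 min at room temp, luminescence.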
Active calls of the source: *; u = inconclusive; x = no result shown; ! = not active in a repeat; [ ] = another dose, or the depositor's remark. Sampled rows, rich in hits. Any-hit rate of the full collection: about 2.7%. Calls come from the whole dose curve; as a rule, active = well fitted curve in the direction sought with a large enough effect; inconclusive = small, poorly fitted or top-dose-only effect, or another doubt; inactive = no such curve, though single readings can be large; an effect the other way counts as inactive or inconclusive. Potency is the fitted concentration of half-maximal effect.

SMILES	GLP-1R inv ag	GLP1R ag	TrxR1 substrate	rTrxR1 inhibitor	mIDH1 inhibitor	GLP1R cytotox
CCOC(=O)N1CCCN(/[N+]([O-])=N/Oc2ccc([N+](=O)[O-])cc2[N+](=O)[O-])CC1	x	x	-11%	16µM*	x	x
CN(C(=O)Oc1ccc(C(=O)c2ccc(Cl)cc2)cc1)c1ccccc1	10µM*	1%	2%	10%	3%	-4%
CCOC(=O)c1cccc(NC(=O)NCc2ccc3c(c2)CCN3C(=O)c2ccccc2)c1	u	x	8%[57.1 µM]	28%[57.1 µM]	22%	-14%
CCN(CC)S(=O)(=O)c1ccc(C)c(NCC(=O)Nc2ccc(C#N)c(Cl)c2)c1	5.6µM*	2%	-3%	11%	-1%	-26%
CN[C@H]1C[C@@H](N)[C@H](O)[C@@H](O[C@@H]2O[C@H](CO)[C@H](O)[C@@H]3O[C@]4(O[C@@H]23)O[C@H]([C@@H](N)CO)[C@H](O)[C@@H](O)[C@H]4O)[C@@H]1O	x	-4%	x	x	x	x
COc1ccc(S(=O)(=O)NCCc2sc3nc(-c4ccc(C)cc4)nn3c2C)cc1F	u	x	3%[57.1 µM]	5%[57.1 µM]	-2%	10%
CCCCCCn1c(O)c(C=NCCN2CCOCC2)c(=O)[nH]c1=O	4%	1%	0%	15%	6%	1%
CCOc1cc(CNCCO)cc(Br)c1OCc1ccc(Cl)cc1	u	-5%	9%[57.1 µM]	11%[57.1 µM]	16%	u
OC1(c2ccc(Cl)cc2)CCN(Cc2c[nH]c3ccccc23)CC1	u	-1%	4%[57.1 µM]	3%[57.1 µM]	-1%	9%
C[C@]12CC[C@H](O)C[C@H]1CC[C@@H]1[C@@H]2CC[C@]2(C)[C@@H](C3=CC(=O)OC3)CC[C@]12O	0.5µM*	-10%	4%	37%	-8%	u
Oc1ccc(Cl)cc1Sc1cc(Cl)ccc1O	10µM*	4%	-7%	1%	-5%	-11%
O=C(COC(=O)Cc1ccccc1)Nc1cc(S(=O)(=O)N2CCOCC2)ccc1N1CCCC1	27%	-3%	-9%	-16%	3%	-1%
O=c1c2cc(NC(=S)NCCCN3CCC(Cc4ccccc4)CC3)ccc2nc2n1CCCCC2	2.2µM*	10%	1%	-13%	4%	u
O=C(NCC1=C(c2cccc3ccccc23)C[C@@H]2CC[C@H]1N2Cc1ccco1)c1ccc([N+](=O)[O-])cc1	3.5µM*	-5%	x	x	4%	-28%
CCCN1CCc2cccc3c2[C@H]1Cc1ccc(O)c(O)c1-3	-11%	-2%	u	24µM*	0%	-28%
CC(=O)OC1CC(OC2C(O)CC(OC3C(O)CC(O[C@H]4CC[C@]5(C)C6CC[C@]7(C)[C@@H](C8=CC(=O)OC8)[C@@H](O)C[C@]7(O)[C@@H]6CC[C@@H]5C4)OC3C)OC2C)OC(C)C1OC1OC(CO)C(O)C(O)C1O (stereo partly drawn)	x	-11%	x	x	x	x
COc1cccc(CN2CCc3nc(N4CCN(c5ncccn5)CC4)ncc3C2)c1	u	x	-4%[57.1 µM]	0%[57.1 µM]	0%	-6%
COc1cccc(C(=O)Oc2c(Sc3ccc(C)cc3)c(C)nn2C(C)(C)C)c1OC	3.2µM*	x	-2%	22%	14%	u
CN1C(=O)/C(=C/c2ccc(Cl)s2)C(=O)NC1=S	-3%	-3%	5%	8.9µM*	-9%	2%
Cc1cccc(Nc2nc(NCc3ccco3)c3ccccc3n2)c1	2.2µM*	-12%	4%	-16%	-22%	u
CCCCC(=O)Nc1c(C(=O)N2CCN(c3ccccc3F)CC2)oc2ccccc12	u	x	-3%	15%	-6%	-14%
O=C(CN1C(=O)c2ccccc2S1(=O)=O)NCCSCc1c(F)cccc1Cl	9%	12%	-5%	15%	4%	u
O=[N+]([O-])c1ccc(Cl)c([N+](=O)[O-])c1	u	-17%	1%	2.8µM*	-8%	u
CC(C)CC(N)c1csc(NC(=O)c2cc(C(C)(C)C)nn2Cc2ccccc2)n1 (stereo not drawn)	u	-18%	x	x	x	u
c1ccc(Nc2ccc(Nc3ccccc3)cc2)cc1	u	4%	3%	-11%	-6%	-9%
SMILES	GLP-1R inv ag	GLP1R ag	TrxR1 substrate	rTrxR1 inhibitor	mIDH1 inhibitor	GLP1R cytotox
Cc1nn(Cc2ccccc2)c(C)c1C(=O)OCC(=O)NCc1ccco1	1%	0%	14%	22%	4%	-11%
COC(=O)C1=C(C)N(Cc2ccccc2)C(=NCc2cccc(C(F)(F)F)c2)N[C@H]1c1cccc(F)c1	u	-21%	-11%	7%	0%[38.3 µM]	22µM*
CCC(=O)NC1=C(Cl)C(=O)C(NC(=O)CC)=C(Cl)C1=O	u	-11%	-11%[57.1 µM]	u	13%	u
CS(=O)(=O)c1ccc(C2=C(CNC(=O)c3ccc([N+](=O)[O-])cc3)[C@H]3CC[C@@H](C2)N3CCOc2ccccc2)cc1	10µM*	-4%	x	x	3%	u
CC1CCN(C(=O)N2c3ccccc3Sc3ccccc32)CC1	2µM*	15%	6%[57.1 µM]	11%[57.1 µM]	2%	-9%
CCOC(=O)C1(c2ccccc2)CCN(CCC(=O)Nc2cccc(Br)c2)CC1	3.2µM*	12%	-6%[57.1 µM]	-6%[57.1 µM]	-9%	u
CC(C)(C)c1ccc(-n2nc(C#N)c(Cl)cc2=O)cc1	u	-4%	4%[57.1 µM]	16µM*	-6%	u
CCOC(=O)c1c(NC(=O)CSc2nnc(CNc3ccc(OC)cc3)n2C)sc(C)c1C	u	-2%	-1%[57.1 µM]	-2%[57.1 µM]	2%	u
CCCCC[C@H]1CCCCC[C@H](O)C[C@H](O)[C@@H](O)/C=C/C(=O)O1	-20%	0%	x	x	x	3%
COc1ccccc1NC(=S)N(Cc1ccco1)Cc1cc2cc(C)ccc2[nH]c1=O	u	8%	-21%[57.1 µM]	9%[57.1 µM]	5%	u
CC(C)C[C@@H](CN1CCC[C@@H]1CN1C(=S)NC[C@@H]1Cc1ccc(O)cc1)N1C[C@H](Cc2ccc(O)cc2)N(CC2CCCCCC2)C1=S	u	-1%	x	x	x	u
CCOP(=O)(c1ccccc1)c1nc(-c2ccc(F)cc2)oc1N1CCCCC1 (stereo not drawn)	u	13%	-8%	9%[57.1 µM]	1%	-1%
CC(C)(C)OC(=O)N(CCc1ccccc1)Cc1ccc(OCc2cccc(NC(=O)c3ccccc3)c2)cc1	7.9µM*	6%	3%	34%	8%	3%
N#CC(C#N)=C(C#N)c1ccc(Nc2ccccc2)cc1	35%	-5%	-1%	7.1µM*	-2%	-15%
CN[C@@H](C)[C@H](O)c1ccccc1	x	x	-2%	25µM*!	x	x
C[C@@H]1CNC(=O)c2c(C(=O)Nc3cccc(Cl)c3)ncn21	27%	-3%	x	x	17%	-14%
